# Measurements: PMC7862700, “An all-to-all approach to the identification of sequence-specific readers for epigenetic DNA modifications on cytosine”
# What was measured:
# Assay in all cases: DAPPL (digital affinity profiling via proximity ligation, sequencing); 10 mM Tris-HCl pH 7.5, 50 mM NaCl, 1 mM DTT, 4% glycerol, room temperature, 30 min; GST-TFs on glutathione beads, 16-mer random dsDNA library, 0.1% formaldehyde crosslink after washing; high values mean tight binding
# Details in all cases: protein: recombinant; tags: N-terminal GST; dsDNA, one strand shown
# ETV1 = ETV1 (Homo sapiens, UniProt P50549 1-477)
# Chain of ETV1 (P50549 whole entry, the tested form may be a part): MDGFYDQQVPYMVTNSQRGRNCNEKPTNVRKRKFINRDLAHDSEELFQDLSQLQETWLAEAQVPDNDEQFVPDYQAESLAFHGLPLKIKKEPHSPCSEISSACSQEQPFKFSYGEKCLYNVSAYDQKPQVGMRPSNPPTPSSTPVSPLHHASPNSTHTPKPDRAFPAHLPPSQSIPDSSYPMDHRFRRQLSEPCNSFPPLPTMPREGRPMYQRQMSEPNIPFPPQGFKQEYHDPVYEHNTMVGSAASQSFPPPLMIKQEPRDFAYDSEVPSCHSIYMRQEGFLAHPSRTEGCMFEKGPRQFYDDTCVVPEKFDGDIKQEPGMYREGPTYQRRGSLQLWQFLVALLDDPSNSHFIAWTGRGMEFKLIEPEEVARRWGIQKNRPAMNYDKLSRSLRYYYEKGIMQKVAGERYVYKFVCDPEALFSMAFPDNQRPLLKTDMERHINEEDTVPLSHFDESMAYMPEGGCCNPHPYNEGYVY
# Summary of the method: (§1)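 Yeast served to express human transcription factors as GST fusions, which were then captured on glutathione beads and labelled with DNA barcodes. Pooled with a tag-only sample, they were incubated with 200 nmole of a 16-mer random double-stranded DNA library for 30 min at room temperature in Tris/NaCl/DTT/glycerol buffer, washed, crosslinked with 0.1% formaldehyde, ligated by proximity, amplified by PCR and sequenced. Dividing each hexamer's read frequency for a factor by its frequency for the tag-only sample gives the binding signal.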
# ERF = molecular target: T1, ERF (Homo sapiens, UniProt P50548 1-548)
# T1 sequence: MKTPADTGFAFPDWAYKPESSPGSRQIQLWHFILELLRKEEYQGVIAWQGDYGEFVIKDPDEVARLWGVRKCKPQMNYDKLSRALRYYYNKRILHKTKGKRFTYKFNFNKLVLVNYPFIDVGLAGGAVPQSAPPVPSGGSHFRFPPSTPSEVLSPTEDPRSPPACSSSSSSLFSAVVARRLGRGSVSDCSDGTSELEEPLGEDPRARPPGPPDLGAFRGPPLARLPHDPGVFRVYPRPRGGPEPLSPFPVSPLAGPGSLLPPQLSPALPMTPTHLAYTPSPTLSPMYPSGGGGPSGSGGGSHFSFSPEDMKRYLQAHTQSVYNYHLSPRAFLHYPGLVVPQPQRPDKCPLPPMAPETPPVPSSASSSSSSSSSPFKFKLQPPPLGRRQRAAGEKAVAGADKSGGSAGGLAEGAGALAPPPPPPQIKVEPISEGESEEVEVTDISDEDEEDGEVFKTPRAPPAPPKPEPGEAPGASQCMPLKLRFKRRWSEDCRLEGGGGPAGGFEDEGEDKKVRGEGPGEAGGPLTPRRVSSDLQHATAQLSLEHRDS
# Summary of the method: as §1
# ETV3L = molecular target: T2, ETV3L (Homo sapiens, UniProt Q6ZN32 1-361)
# T2 sequence: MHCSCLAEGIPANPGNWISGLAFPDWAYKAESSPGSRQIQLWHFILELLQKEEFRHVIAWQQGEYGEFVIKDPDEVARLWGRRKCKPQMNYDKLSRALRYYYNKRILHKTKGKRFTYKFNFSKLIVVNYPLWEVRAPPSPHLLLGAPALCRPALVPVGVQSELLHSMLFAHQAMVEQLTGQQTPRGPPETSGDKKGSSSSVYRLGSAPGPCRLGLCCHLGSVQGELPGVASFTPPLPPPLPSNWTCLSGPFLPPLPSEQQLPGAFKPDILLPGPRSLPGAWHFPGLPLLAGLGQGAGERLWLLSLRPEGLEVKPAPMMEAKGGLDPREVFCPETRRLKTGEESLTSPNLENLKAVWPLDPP
# Summary of the method: as §1
# ETS2 = molecular target: T3, ETS2 (Homo sapiens, UniProt P15036 1-469)
# T3 sequence: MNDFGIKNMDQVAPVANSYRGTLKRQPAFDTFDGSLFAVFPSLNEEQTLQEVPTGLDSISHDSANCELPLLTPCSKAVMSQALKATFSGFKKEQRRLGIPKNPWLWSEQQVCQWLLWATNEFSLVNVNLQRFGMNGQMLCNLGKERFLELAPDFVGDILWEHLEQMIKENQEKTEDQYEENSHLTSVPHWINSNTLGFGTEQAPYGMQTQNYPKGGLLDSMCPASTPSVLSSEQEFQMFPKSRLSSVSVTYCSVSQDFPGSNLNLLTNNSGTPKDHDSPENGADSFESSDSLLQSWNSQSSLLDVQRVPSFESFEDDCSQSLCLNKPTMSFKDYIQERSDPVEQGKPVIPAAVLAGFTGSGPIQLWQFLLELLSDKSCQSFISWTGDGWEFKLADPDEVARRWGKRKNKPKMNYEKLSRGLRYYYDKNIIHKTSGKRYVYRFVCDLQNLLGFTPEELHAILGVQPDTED
# Summary of the method: as §1
# SPDEF = molecular target: T4, SPDEF (Homo sapiens, UniProt O95238 1-335)
# T4 sequence: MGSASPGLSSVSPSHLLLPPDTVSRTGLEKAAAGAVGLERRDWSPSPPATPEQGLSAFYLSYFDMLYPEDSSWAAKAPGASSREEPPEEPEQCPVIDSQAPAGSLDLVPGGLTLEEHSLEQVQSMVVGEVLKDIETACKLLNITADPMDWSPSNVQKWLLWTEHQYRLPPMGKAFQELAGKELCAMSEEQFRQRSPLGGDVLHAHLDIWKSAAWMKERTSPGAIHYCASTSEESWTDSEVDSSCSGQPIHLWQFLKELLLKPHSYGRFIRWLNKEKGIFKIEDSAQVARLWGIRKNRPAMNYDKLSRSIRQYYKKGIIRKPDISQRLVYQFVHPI
# Summary of the method: as §1
# ETV7 = molecular target: T5, ETV7 (Homo sapiens, UniProt Q9Y603 1-341)
# T5 sequence: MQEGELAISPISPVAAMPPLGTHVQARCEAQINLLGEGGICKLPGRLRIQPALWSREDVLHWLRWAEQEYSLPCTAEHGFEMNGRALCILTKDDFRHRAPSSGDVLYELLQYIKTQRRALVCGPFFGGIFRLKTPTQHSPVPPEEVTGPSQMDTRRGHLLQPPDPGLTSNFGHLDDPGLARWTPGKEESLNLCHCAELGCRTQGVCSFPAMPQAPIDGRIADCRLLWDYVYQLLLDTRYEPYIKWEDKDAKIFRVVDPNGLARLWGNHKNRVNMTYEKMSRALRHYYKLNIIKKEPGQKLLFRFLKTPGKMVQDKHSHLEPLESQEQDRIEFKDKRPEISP
# Summary of the method: as §1
# ELF5 = molecular target: T6, ELF5 (Homo sapiens, UniProt Q9UKW6-2 1-255)
# T6 sequence: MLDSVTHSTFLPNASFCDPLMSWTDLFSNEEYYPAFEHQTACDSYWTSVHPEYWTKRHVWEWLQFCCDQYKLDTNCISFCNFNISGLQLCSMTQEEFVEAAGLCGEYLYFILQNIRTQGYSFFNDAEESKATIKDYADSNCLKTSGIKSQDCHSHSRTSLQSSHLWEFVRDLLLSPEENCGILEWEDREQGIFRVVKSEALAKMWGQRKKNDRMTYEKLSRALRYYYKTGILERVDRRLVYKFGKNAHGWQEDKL
# Summary of the method: as §1
# ETV3 = molecular target: T7, ETV3 (Homo sapiens, UniProt P41162-2 1-143)
# T7 sequence: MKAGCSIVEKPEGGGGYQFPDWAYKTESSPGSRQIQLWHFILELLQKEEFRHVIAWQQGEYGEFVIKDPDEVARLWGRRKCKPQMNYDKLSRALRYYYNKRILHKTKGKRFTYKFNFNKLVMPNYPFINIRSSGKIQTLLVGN
# Summary of the method: as §1
# ETV6 = ETV6 (Homo sapiens, UniProt P41212 1-452)
# Chain of ETV6 (P41212 whole entry): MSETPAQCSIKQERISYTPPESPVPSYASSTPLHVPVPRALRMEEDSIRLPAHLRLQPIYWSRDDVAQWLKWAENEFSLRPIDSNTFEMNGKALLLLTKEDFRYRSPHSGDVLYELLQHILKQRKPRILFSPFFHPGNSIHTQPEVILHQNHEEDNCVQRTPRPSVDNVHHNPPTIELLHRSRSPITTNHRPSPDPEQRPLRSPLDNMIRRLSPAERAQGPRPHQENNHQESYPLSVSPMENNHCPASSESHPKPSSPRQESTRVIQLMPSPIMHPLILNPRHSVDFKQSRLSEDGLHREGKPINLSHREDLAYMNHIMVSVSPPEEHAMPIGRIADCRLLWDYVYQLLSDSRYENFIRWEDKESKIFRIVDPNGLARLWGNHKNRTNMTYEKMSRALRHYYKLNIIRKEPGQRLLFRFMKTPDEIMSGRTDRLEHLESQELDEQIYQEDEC
# Summary of the method: as §1
sequence,measurement,setting,value
GCTCCC,binding signal,ETV1,"1.24 fold enrichment (6-mer frequency, TF over GST control)"
same,binding signal,ERF,"1.29 fold enrichment (6-mer frequency, TF over GST control)"
same,binding signal,ETV3L,"1.27 fold enrichment (6-mer frequency, TF over GST control)"
same,binding signal,ETS2,"1.35 fold enrichment (6-mer frequency, TF over GST control)"
same,binding signal,SPDEF,"1.47 fold enrichment (6-mer frequency, TF over GST control)"
same,binding signal,ETV7,"1.31 fold enrichment (6-mer frequency, TF over GST control)"
same,binding signal,ELF5,"1.33 fold enrichment (6-mer frequency, TF over GST control)"
same,binding signal,ETV3,"1.21 fold enrichment (6-mer frequency, TF over GST control)"
same,binding signal,ETV6,"1.25 fold enrichment (6-mer frequency, TF over GST control)"
